Test results taken from PubChem BioAssay (NCATS).
Inconclusive results are not listed. The call rests on the fitted dose curve; in most records, active means well fitted activation curve with a large enough effect in the main read-out, with a control signal flat (not every such curve was filed as active); inconclusive means small, poorly fitted or top-dose-only effect, or effect the other way, or a change in a side signal; inactive means flat fitted curve, though single readings scatter.

These molecules were tested against 3',5'-cyclic-AMP phosphodiesterase 4B (Homo sapiens) (UniProt Q07343) (assay: qHTS Assay for Inhibitors of PDE-IV (AID 607; further: % of control where 0% means no effect)). Conditions: HEK293 ACTOne CNG channel cells, membrane potential fluorescence; series mostly up to 22.9 µM; activation (PDE inhibition): at the top concentration.
In short: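 HEK293 ACTOne cells with CNG channel (1000/well), endogenous PDE4; membrane potential dye, compounds up to 22.9 uM final. Fluorescence Ex 535/Em 590; RO 20-1724 (100 uM final) as reference.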

Sequence of 3',5'-cyclic-AMP phosphodiesterase 4B (Homo sapiens) (Q07343 whole entry, looked up): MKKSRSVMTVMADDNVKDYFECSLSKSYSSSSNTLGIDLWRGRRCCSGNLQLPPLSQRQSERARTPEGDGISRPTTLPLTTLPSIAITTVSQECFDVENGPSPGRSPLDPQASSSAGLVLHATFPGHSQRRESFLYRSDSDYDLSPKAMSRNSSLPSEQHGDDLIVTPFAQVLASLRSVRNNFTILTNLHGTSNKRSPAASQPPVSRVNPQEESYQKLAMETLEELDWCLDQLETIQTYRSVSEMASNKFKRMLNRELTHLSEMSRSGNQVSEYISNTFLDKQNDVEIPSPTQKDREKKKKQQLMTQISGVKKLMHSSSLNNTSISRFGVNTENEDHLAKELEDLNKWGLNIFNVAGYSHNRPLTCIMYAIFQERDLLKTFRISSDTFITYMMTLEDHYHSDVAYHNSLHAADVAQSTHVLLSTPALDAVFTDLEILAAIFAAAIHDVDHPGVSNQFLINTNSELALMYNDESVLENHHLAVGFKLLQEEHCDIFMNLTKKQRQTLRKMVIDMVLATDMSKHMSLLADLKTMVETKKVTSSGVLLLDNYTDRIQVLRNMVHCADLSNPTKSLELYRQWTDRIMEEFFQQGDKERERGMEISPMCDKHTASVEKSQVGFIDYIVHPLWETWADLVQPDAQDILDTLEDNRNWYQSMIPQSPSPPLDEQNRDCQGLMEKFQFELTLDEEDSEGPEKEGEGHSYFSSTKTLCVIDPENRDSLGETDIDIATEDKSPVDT

Activation (PDE inhibition), inactive:
CC(=O)OCC1C2CC[C@H]3C(OCc4ccc(F)cc4C(F)(F)F)OC[C@]4(C)[C@H]3C2=C(CN4C(=O)OC(C)(C)C)[C@H](C)C1COC(C)=O (some centres undefined) 12.9%
COC(=O)[C@@]1(Cc2ccc(OC)cc2)[C@H]2c3cc(C(=O)N(C)C)n(CCSCCO)c3C[C@H]2CN1C(=O)c1ccccc1 16.2%
COC(=O)[C@@]1(Cc2ccccc2)[C@H]2c3cc(C(=O)N(C)C)n(Cc4ccc(OC)c(OC)c4)c3C[C@H]2CN1C(=O)c1ccccc1 16.9%
C[C@@H](C(=O)N[C@@H](CO)Cc1ccccc1)[C@@H]1C[C@@]1(C)[C@@H](NC(=O)OCc1ccccc1)c1ccccc1 0.908%
